Test [1] deals with T1, Aspartate--tRNA(Asp/Asn) ligase (Mycobacterium tuberculosis (strain ATCC 25618 / H37Rv)) (UniProt P9WFW3).
T1 sequence (whole entry): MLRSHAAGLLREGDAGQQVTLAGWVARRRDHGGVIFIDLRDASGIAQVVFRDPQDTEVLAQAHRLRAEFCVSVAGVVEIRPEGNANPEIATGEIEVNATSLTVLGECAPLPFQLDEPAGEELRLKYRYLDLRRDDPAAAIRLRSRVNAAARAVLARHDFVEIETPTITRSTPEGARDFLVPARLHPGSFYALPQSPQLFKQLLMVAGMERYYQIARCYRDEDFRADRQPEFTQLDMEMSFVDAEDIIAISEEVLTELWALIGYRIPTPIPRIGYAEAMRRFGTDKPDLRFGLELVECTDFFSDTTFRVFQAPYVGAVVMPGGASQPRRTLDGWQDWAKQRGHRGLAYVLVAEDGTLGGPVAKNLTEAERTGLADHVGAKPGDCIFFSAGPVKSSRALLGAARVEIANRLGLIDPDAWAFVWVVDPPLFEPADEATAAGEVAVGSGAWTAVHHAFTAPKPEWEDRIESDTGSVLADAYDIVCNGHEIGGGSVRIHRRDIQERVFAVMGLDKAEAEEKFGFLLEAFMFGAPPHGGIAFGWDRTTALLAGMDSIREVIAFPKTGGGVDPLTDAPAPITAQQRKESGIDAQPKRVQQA
The test is described as follows: Assay for Asp RNA synthetase-1 from Mycobacterium tuberculosis. Further details: scale not given: direction of the effect not stated beside the values. To be noted: 30 µM. The class given is functional.

The target of test [2] is Shiga toxin 2 (Escherichia coli O157:H7) (UniProt P09385+P09386). The test is described as follows: E. coli 0.157:H7 Shiga Toxin SOP - stx2 screening assay. The class given is functional. Further details: scale not given: direction of the effect not stated beside the values. Conditions: 30 µM.

Take `O=C(N1CCCC1)N1Cc2nccn2CC(CN2CCCC2)C1` (centres undefined): the Percent Effect in test [1] was -5.76%; in test [2], 1.77%.

On to `Cc1cc(CN2CCc3nn(C)c(=O)cc3C2)on1`, for which the Percent Effect in test [1] turned out to be 46.2%; in test [2], 0.17%.

As for `CCn1c(C)nnc1CN(C)C1CCN(CCCOC)C1` (centres undefined), the Percent Effect in test [1] stood at 1.79%; in test [2], 7.8%.

As for `CS(=O)(=O)N1CCOC2(CCCN(c3cnccn3)C2)C1` (centres undefined), the Percent Effect in test [1] is -5.91%; in test [2] it was -3.98%.

Consider `Fc1ccc(-c2cnc(CN3CCCC3Cn3cccn3)o2)cc1` (centres undefined), for which the Percent Effect in test [1] was -1.83%; in test [2], 8.21%.

Consider `Cc1nc(C(=O)N2CCC(Cc3cnc4[nH]ccc4c3)C2)co1` (centres undefined), for which the Percent Effect in test [1] came to 1.31%; in test [2], 62.2%.

With `CC(C)S(=O)(=O)NCC1CCCN(C(=O)c2cccnc2)C1` (centres undefined), the values for the Percent Effect in test [1] and in test [2] were -0.834% and -4.9%, respectively.

Regarding `COCC1CCN(c2cc(C3CN(C)CCO3)nc(C)n2)CC1` (centres undefined), the figures for the Percent Effect in test [1] and in test [2] were -1.84% and -3.4%, respectively.

`Cn1cnc2c1CCN(Cc1cccc(OCC(N)=O)c1)C2`: the Percent Effect was -4.08% in test [1] and -24.5% in test [2].

Regarding `NC(=O)c1ccc(S(=O)(=O)NC2CCN(Cc3ccccc3)C2=O)cc1` (centres undefined), the values for the Percent Effect in test [1] and in test [2] were -5.17% and 5.52%, respectively.

As for `CCC(CC)c1cc(CNC(=O)N2CCOCC2CC)on1` (centres undefined), the values for the Percent Effect in test [1] and in test [2] were -2.19% and 9.7%, respectively.

As to `CCn1ncnc1C(C)NC(=O)C1CCN(C(C)C)CC1` (centres undefined), the Percent Effect is 3.06% in test [1] and -16.7% in test [2].

Take `O=S1(=O)CCCN1Cc1coc(-c2cccs2)n1`: the Percent Effect in test [1] is -3.68%; in test [2], 0.853%.

As to `COc1ccc(CN2C[C@@H]3COC[C@]3(CN(C)C)C2)cc1`, the values for the Percent Effect in test [1] and in test [2] were 2.52% and 3.85%, respectively.

Regarding `CC(C)NC(=O)C1CN(C(=O)Nc2ccccc2)CC12CCOCC2` (centres undefined), the figures for the Percent Effect in test [1] and in test [2] were 12.7% and -4.72%, respectively.

As for `O=S(=O)(c1ccccc1)N1CCCN(CCCn2ccnc2)CC1`, the Percent Effect in test [1] was -2.67%; in test [2], -12.6%.

Turning to `Cn1cc(CN2CCCC3(CCN(Cc4cccnc4)C3=O)C2)cn1` (centres undefined), the figures for the Percent Effect in test [1] and in test [2] were -1.18% and -7.77%, respectively.

The values are drawn from ChEMBL document CHEMBL3988442, “University of Dundee, Small-Polar-MMV Screening Library” (2021).
